Source: PubChem BioAssay (EPA / NIEHS)
Several values for one entry are separate records, joined by “and”; a condition that tells them apart may be missing. Equal values may be shown once. Results filed as inconclusive are left out. Some compounds were tested as several samples or in several runs, with calls that do not always agree. Activity calls are given as the source filed them. Rule for the calls, unless noted: active = hit-call score of the fitted dose curve at least 0.9, where 1 is the maximum; inactive = score below 0.9.

Assays:
[1] = ATG_TCF_b_cat_CIS: Attagene CIS-FACTORIAL HepG2 Assay for human T-Cell-Factor with beta-catenin (TCF/b-cat) (AID 2282965); conditions: HepG2 TCF/beta-catenin cis-reporter transcription, actives raise or lower the signal
In short: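 In this cis-format system, transfected HepG2 cells report endogenous transcription factor activity. Readout after 24 h exposure is reporter transcript abundance from RT-PCR and capillary electrophoresis, analysed for gain or loss of signal versus DMSO.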

[2] = ATG_TAL_CIS: Attagene CIS-FACTORIAL HepG2 Assay for human TAL Basal Promoter (AID 2282966); conditions: HepG2 Attagene cis-factorial TAL promoter reporter; actives raise or lower the signal;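 note: background control endpoint measuring basal TAL promoter reporter mRNA not a specific factor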
In short: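 Basal-promoter background-control endpoint from a multiplexed HepG2 reporter panel. Cells were exposed 24 h, then reporter mRNA was read by RT-PCR/CE fluorescence and fitted in both directions relative to DMSO.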

[3] = ATG_TGFb_CIS: Attagene CIS-FACTORIAL HepG2 Assay for human Transforming Growth Factor (TGF) (AID 2282967); conditions: HepG2 Attagene CIS TGFb reporter, mRNA transcription; actives raise or lower the signal
In short: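 HepG2 cells transiently transfected with cis-promoter-driven multiplexed reporter units; 24 h compound exposure. Reporter mRNA measured by RT-PCR, 6-FAM labeling, HpaI digestion and capillary electrophoresis; bidirectional fit versus DMSO baseline.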

[4] = ATG_VDRE_CIS: Attagene CIS-FACTORIAL HepG2 Assay for human Vitamin D Receptor Element (VDRE) (AID 2282968); conditions: HepG2 VDRE cis-reporter transcription, actives raise or lower the signal
In short: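 Transfected HepG2 reporter cells, chemical treatment 24 h. RNA isolated, cDNA amplified with reporter-specific primers, products analysed by capillary electrophoresis. Endpoint fitted in both directions versus DMSO.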

[5] = molecular target: Nuclear receptor subfamily 1 group I member 3 (Homo sapiens) (UniProt Q14994); test: ATG_CAR_TRANS: Attagene TRANS-FACTORIAL HepG2 Assay for human Constitutive Androstane Receptor (CAR) (AID 2282969; active = hit-call score of the fitted dose curve at least 0.9, where 1 is the maximum;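 note: activators raise reporter mRNA above DMSO so AC50 marks induction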); conditions: HepG2 Attagene TRANS-FACTORIAL CAR reporter
In short: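 Steps: transient transfection of HepG2 with multiple GAL4-UAS reporter units; 24 h compound incubation; RNA isolation, RT-PCR, 6-FAM primer extension, HpaI digest; capillary electrophoresis. Gain-of-signal relative to DMSO negative control.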

[6] = molecular target: Estrogen receptor (Homo sapiens) (UniProt P03372); test: ATG_ERa_TRANS: Attagene TRANS-FACTORIAL HepG2 Assay for human Estrogen Receptor alpha (ERa) (AID 2282970; active = hit-call score of the fitted dose curve at least 0.9, where 1 is the maximum); conditions: HepG2 Attagene TRANS ERa GAL4 reporter, mRNA
In short: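 Gal4-fusion ERa transactivation, measured as reporter transcript level in transiently transfected HepG2 cells. Exposure 24 h; RT-PCR plus capillary electrophoresis with fluorescence detection.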

[7] = molecular target: X-box-binding protein 1 (Homo sapiens) (UniProt P17861); test: ATG_Xbp1_CIS: Attagene CIS-FACTORIAL HepG2 Assay for human X-box Binding Protein 1 (XBP1) (AID 2282972); conditions: HepG2 XBP1 cis-element reporter, Attagene multiplex; actives raise or lower the signal
In short: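 Human hepatoma HepG2, cis-element reporter system, 24 h treatment; mRNA quantified by RT-PCR/CE fluorescence; fit relative to DMSO.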

[8] = molecular target: Androgen receptor (Homo sapiens) (UniProt P10275); test: ATG_AR_TRANS: Attagene TRANS-FACTORIAL HepG2 Assay for human Androgen Receptor (AR) (AID 2282973; active = hit-call score of the fitted dose curve at least 0.9, where 1 is the maximum); conditions: HepG2 Attagene TRANS-FACTORIAL AR reporter transcription
In short: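 HepG2 cells transiently transfected with AR-Gal4 chimera and GAL4-UAS reporter units; chemical exposure 24 h. Reporter mRNA quantified by RT-PCR with fluorescent labelling and capillary electrophoresis; gain-of-signal fitted against DMSO.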

[9] = ATG_M_19_TRANS: Attagene TRANS-FACTORIAL HepG2 Assay for M19 Transcription Factor (Internal Marker) (AID 2282974; active = hit-call score of the fitted dose curve at least 0.9, where 1 is the maximum); conditions: HepG2 Attagene TRANS-FACTORIAL M19 internal marker reporter
In short: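 Cells: human HepG2, transiently transfected with multiplexed reporter transcription units. Exposure: 24 h. Detection: RT-PCR of reporter mRNA with capillary electrophoresis. Analysis: gain-of-signal vs DMSO.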

[10] = molecular target: Steroid hormone receptor ERR1 (Homo sapiens) (UniProt P11474); test: ATG_ERRa_TRANS: Attagene TRANS-FACTORIAL HepG2 Assay for human Estrogen-Related Receptor alpha (ERRa) (AID 2282971; active = hit-call score of the fitted dose curve at least 0.9, where 1 is the maximum); conditions: HepG2 Attagene TRANS reporter, ERRa transactivation
In short: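 HepG2 cells transiently transfected with GAL4-UAS reporter units and chimeric NR-Gal4 constructs; after 24 hour compound incubation, reporter mRNA quantified by RT-PCR, fluorescent labelling and capillary electrophoresis, gain of signal versus DMSO.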

Measured: AC50

Estrogen receptor (Homo sapiens), sequence (P03372 whole entry, looked up, the tested form may be a part): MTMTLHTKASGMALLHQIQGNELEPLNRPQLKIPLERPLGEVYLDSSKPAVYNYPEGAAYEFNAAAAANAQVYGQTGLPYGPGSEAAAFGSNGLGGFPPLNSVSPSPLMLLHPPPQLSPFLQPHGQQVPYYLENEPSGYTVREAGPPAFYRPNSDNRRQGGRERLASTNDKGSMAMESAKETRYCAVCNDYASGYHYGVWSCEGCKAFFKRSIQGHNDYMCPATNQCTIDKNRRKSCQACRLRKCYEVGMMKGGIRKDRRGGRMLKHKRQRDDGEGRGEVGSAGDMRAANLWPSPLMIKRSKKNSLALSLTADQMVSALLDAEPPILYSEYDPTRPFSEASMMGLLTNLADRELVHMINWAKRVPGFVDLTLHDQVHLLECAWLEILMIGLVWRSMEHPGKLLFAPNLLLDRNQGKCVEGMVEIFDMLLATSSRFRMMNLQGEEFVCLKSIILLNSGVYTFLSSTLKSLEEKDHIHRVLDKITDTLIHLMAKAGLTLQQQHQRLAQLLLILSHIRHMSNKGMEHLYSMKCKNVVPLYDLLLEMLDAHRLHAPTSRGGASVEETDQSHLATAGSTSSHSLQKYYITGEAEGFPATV
Steroid hormone receptor ERR1 (Homo sapiens), sequence (P11474 whole entry, looked up, the tested form may be a part): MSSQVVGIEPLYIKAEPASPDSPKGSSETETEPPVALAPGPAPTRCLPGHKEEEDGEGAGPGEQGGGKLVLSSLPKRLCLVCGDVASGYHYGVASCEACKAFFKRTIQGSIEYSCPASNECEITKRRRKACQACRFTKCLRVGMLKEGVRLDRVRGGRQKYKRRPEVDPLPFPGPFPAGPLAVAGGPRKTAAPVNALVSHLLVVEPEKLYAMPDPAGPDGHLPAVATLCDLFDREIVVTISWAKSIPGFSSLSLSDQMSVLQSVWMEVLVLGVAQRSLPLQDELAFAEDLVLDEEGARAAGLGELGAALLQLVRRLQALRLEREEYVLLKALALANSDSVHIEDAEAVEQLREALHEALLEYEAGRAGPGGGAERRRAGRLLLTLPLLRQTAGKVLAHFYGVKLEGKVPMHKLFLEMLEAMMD
X-box-binding protein 1 (Homo sapiens), sequence (P17861 whole entry, looked up): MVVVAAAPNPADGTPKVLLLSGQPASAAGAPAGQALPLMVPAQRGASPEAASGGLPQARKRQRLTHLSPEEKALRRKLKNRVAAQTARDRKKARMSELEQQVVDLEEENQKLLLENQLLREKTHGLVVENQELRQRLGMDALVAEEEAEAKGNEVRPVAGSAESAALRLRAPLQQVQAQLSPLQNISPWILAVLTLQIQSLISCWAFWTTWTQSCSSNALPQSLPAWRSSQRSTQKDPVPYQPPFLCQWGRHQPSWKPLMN
Nuclear receptor subfamily 1 group I member 3 (Homo sapiens), sequence (Q14994 whole entry, looked up, the tested form may be a part): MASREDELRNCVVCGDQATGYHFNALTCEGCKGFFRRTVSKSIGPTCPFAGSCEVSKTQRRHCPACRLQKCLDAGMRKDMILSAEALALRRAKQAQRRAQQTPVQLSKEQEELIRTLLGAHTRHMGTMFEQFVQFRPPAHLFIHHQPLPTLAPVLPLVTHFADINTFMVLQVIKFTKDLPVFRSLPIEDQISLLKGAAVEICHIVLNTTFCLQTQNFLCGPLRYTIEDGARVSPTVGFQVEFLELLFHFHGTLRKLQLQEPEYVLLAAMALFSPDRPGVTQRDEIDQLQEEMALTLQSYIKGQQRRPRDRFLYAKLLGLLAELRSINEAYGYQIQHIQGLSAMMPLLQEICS
Androgen receptor (Homo sapiens), sequence (P10275 whole entry, looked up, the tested form may be a part): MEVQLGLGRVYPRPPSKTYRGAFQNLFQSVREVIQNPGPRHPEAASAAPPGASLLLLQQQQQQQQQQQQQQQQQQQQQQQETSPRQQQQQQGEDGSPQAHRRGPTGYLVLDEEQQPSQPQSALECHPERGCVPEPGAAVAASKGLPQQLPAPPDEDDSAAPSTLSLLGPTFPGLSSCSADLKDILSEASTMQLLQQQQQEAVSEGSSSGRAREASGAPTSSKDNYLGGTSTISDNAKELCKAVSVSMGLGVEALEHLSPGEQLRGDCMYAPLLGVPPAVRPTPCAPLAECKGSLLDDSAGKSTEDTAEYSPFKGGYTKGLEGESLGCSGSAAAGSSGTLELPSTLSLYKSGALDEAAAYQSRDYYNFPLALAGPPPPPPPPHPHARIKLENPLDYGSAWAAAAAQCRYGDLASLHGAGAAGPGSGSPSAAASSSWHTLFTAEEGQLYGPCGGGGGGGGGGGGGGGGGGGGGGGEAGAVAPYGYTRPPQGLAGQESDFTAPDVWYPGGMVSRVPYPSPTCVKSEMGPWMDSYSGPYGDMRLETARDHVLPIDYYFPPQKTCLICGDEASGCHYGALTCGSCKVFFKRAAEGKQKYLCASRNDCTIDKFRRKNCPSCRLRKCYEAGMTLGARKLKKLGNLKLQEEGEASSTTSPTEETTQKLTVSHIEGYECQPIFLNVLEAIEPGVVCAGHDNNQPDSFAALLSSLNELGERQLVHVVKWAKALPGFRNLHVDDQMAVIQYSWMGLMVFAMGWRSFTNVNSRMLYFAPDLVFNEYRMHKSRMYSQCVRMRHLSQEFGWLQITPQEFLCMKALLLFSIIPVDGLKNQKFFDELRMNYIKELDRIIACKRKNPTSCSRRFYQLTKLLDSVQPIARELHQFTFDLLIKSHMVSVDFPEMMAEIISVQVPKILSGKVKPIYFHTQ

C#CCN1C(=O)COc2cc(F)c(N3C(=O)C4=C(CCCC4)C3=O)cc21
inactive: [1] | [2] | [3] | [4] | [5] | [6] | [7] | [8] | [9]

COP(=S)(OC)Oc1ccc([N+](=O)[O-])cc1
inactive: [1] | [2] | [3] | [4] | [5] | [6] | [7] | [9]

COc1cc(OC)nc(NC(=O)NS(=O)(=O)c2cc(NC=O)ccc2C(=O)N(C)C)n1
inactive: [1] | [2] | [3] | [4] | [5] | [6] | [10] | [7] | [8] | [9]

CCOCN(C(=O)CCl)c1c(C)cccc1CC
inactive: [1] | [2] | [3] | [4] | [5] | [6] | [10] | [7] | [9]

Oc1ccc(Cl)cc1Cc1ccccc1
active: [1] 16.4 µM | [7] 7.32 µM and 11.2 µM and 15.9 µM
inactive: [1] | [2] | [3] | [5] | [7] | [8] | [9]

CCC(C)(NC(=O)c1cc(Cl)c(C)c(Cl)c1)C(=O)CCl (stereo unspecified)
inactive: [1] | [2] | [3] | [5] | [6] | [10] | [7] | [9]

O=C(NC(=O)c1c(F)cccc1F)Nc1ccc(OC(F)(F)C(F)OC(F)(F)F)c(Cl)c1 (stereo unspecified)
inactive: [1] | [2] | [3] | [4] | [6] | [7]

CN1CSC(=S)N(C)C1
active: [4] 78.3 µM | [7] 50 µM
inactive: [1] | [2] | [3] | [5] | [10]

CC(C)N(C(=O)COc1nnc(C(F)(F)F)s1)c1ccc(F)cc1
active: [7] 29.7 µM
inactive: [1] | [2] | [3] | [6] | [9]

CC1(c2ccc(Oc3ccccc3)cc2)OC(=O)N(Nc2ccccc2)C1=O (stereo unspecified)
active: [4] 2.16 µM
inactive: [1] | [2] | [3] | [6] | [10] | [7] | [9]

CC[C@H](C)[C@H]1O[C@]2(C=C[C@@H]1C)C[C@@H]1C[C@@H](C/C=C(\C)[C@@H](O[C@H]3C[C@H](OC)[C@@H](O[C@H]4C[C@H](OC)[C@@H](O)[C@H](C)O4)[C@H](C)O3)[C@@H](C)/C=C/C=C3\CO[C@@H]4[C@H](O)C(C)=C[C@@H](C(=O)O1)[C@]34O)O2 (tested in a mixture with another compound)
inactive: [1] | [2] | [3] | [4] | [6] | [10] | [7] | [9]

COP(=O)(OC)OC=C(Cl)Cl
inactive: [1] | [2] | [3] | [6]
active: [7] 25.1 µM

[2H]C1([2H])[n+]2ccccc2-c2cccc[n+]2C1([2H])[2H]
inactive: [1] | [2] | [3] | [4] | [7] | [9]

CCC(C)Nc1c([N+](=O)[O-])cc(C(C)(C)C)cc1[N+](=O)[O-] (stereo unspecified)
inactive: [1] | [2] | [3] | [7] | [9]
active: [4] 19.2 µM | [6] 12.4 µM

CCC(C)(C)C(=O)OC1=C(c2ccc(Cl)cc2Cl)C(=O)OC12CCCCC2
inactive: [1] | [2] | [3] | [4] | [10] | [7] | [9]

Cc1[nH]c(=O)n(C(C)(C)C)c(=O)c1Cl
inactive: [1] | [2] | [5] | [6] | [8] | [9]
active: [3] 28.7 µM | [7] 27.4 µM

CCCN(CCC)c1c([N+](=O)[O-])cc(C(F)(F)F)cc1[N+](=O)[O-]
active: [4] 13.4 µM | [6] 35.9 µM
inactive: [1] | [2] | [3] | [5] | [7] | [9]

COC(=O)c1ccccc1S(=O)(=O)NC(=O)Nc1nc(C)nc(OC)n1
inactive: [1] | [2] | [3] | [4] | [7] | [9]

CCOc1nc(NC)nc(NC(=O)NS(=O)(=O)c2ccccc2C(=O)OC)n1
inactive: [1] | [2] | [3] | [4] | [5] | [10] | [7] | [9]

CC(C)(C)C(O)/C(=C\c1ccc(Cl)cc1Cl)n1cncn1 (stereo unspecified)
inactive: [1] | [2] | [3] | [4] | [5] | [6] | [7] | [9]

O=C(O)COc1ccc(Cl)cc1Cl
inactive: [1] | [2] | [3] | [4] | [7] | [9]

CC(C)OC(=O)Nc1cccc(Cl)c1
inactive: [1] | [2] | [3] | [6] | [10] | [7]
active: [4] 50 µM

CCc1ccc(C(=O)NN(C(=O)c2cc(C)cc(C)c2)C(C)(C)C)cc1
active: [4] 9.51 µM
inactive: [1] | [2] | [3] | [6] | [10] | [7]
